According to ChEMBL document CHEMBL1961873, “Compounds: GSK PKIS; Assays: Nanosyn kinase panel” (2012):
“And” between values parts separate entries of the source, which are not always exact repeats. Identical values can stand only once.

Tests used:
[1] = molecular target: Sphingosine kinase 1 (Homo sapiens) (UniProt Q9NYA1); details: at 1 µM;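 note: mean SPHK1 inhibition value reported from the GSK PKIS kinase panel screen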
[2] = molecular target: T1, Sphingosine kinase 2 (Homo sapiens) (UniProt Q9NRA0); details: at 0.1 µM
T1 sequence (whole entry): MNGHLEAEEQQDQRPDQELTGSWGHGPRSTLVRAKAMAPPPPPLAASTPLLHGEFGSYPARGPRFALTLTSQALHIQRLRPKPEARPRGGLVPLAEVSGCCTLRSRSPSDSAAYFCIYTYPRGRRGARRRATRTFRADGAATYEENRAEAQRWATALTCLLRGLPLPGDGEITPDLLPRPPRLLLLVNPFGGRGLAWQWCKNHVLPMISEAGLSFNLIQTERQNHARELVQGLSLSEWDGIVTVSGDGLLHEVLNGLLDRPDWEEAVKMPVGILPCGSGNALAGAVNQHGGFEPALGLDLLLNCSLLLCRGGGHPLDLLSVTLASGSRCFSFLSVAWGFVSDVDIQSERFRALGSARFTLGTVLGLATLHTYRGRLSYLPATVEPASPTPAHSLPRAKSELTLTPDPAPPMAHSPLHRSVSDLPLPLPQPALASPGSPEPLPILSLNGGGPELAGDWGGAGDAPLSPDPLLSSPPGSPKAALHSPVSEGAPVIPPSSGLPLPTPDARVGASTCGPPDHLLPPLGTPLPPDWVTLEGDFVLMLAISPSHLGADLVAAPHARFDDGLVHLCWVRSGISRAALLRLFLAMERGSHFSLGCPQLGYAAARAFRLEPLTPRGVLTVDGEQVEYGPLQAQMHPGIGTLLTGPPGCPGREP

[3] = molecular target: T1, Sphingosine kinase 2 (Homo sapiens); details: at 1 µM
[4] = molecular target: Casein kinase II subunit alpha (Homo sapiens) (UniProt P68400); details: at 0.1 µM
[5] = molecular target: Casein kinase II subunit alpha (Homo sapiens) (UniProt P68400); details: at 1 µM
[6] = molecular target: T2, Inhibitor of nuclear factor kappa-B kinase subunit alpha (Homo sapiens) (UniProt O15111); details: at 0.1 µM
T2 sequence (whole entry): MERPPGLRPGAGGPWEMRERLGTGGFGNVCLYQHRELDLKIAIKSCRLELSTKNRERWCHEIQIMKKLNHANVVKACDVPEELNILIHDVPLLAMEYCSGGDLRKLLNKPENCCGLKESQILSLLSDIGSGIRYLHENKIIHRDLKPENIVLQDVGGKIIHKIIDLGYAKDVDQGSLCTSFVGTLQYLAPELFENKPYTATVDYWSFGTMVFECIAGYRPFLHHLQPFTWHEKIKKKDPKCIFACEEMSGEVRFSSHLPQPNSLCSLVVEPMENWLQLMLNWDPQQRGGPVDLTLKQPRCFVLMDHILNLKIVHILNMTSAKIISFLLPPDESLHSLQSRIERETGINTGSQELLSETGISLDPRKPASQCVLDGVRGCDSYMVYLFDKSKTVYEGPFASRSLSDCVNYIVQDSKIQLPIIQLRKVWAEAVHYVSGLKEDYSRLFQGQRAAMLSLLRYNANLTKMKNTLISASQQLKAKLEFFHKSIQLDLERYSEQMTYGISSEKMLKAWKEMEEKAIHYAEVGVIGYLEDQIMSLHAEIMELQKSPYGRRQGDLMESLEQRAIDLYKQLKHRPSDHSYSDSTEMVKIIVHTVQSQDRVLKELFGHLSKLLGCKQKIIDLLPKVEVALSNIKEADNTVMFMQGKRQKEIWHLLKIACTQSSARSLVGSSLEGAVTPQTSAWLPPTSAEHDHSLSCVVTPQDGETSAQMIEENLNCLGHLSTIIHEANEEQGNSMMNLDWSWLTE

[7] = molecular target: T2, Inhibitor of nuclear factor kappa-B kinase subunit alpha (Homo sapiens); details: at 1 µM
[8] = molecular target: T3, Inhibitor of nuclear factor kappa-B kinase subunit beta (Homo sapiens) (UniProt O14920); details: at 0.1 µM
T3 sequence (whole entry): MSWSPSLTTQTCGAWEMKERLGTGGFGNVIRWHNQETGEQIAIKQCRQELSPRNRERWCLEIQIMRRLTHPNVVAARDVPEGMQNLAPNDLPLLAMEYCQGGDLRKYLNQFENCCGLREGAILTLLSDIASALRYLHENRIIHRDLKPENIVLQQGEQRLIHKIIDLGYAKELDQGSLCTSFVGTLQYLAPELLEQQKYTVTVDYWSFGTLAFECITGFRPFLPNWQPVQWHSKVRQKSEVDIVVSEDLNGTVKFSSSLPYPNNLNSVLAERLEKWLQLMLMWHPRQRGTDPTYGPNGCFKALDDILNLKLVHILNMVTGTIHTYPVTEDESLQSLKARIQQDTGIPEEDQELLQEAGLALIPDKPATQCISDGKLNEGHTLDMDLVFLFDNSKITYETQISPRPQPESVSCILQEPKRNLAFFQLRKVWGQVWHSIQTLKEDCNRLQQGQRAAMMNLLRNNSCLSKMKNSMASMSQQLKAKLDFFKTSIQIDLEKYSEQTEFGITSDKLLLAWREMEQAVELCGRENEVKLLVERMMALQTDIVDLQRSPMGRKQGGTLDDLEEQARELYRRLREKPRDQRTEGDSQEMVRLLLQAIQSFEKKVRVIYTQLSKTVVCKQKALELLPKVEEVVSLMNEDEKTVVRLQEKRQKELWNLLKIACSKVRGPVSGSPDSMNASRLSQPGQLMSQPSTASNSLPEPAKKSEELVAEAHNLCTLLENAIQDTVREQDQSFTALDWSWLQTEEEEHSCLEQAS

[9] = molecular target: T3, Inhibitor of nuclear factor kappa-B kinase subunit beta (Homo sapiens); details: at 1 µM
[10] = molecular target: T4, Inhibitor of nuclear factor kappa-B kinase subunit epsilon (Homo sapiens) (UniProt Q14164); details: at 0.1 µM;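 note: mean inhibition of IKKε reported, from the GSK PKIS dataset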
T4 sequence (whole entry): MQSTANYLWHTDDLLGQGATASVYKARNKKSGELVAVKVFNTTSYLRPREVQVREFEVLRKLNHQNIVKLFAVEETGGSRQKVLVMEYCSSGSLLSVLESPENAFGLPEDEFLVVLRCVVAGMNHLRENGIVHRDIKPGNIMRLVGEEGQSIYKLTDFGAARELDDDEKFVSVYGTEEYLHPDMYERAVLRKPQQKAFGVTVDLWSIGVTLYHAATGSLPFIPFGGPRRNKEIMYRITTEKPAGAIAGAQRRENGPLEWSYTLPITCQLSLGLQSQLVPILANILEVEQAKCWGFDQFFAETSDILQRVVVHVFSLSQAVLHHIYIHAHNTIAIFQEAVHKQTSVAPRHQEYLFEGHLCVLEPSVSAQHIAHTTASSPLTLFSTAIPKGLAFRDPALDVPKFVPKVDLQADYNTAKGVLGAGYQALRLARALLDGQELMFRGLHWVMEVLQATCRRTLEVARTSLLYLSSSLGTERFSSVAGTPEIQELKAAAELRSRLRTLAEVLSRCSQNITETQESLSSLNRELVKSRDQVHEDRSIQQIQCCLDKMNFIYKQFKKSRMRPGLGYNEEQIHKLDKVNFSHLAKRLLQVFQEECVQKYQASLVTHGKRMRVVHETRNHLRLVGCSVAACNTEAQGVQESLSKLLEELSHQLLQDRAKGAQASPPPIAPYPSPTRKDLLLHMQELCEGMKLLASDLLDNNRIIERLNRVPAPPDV

Chain of Casein kinase II subunit alpha (Homo sapiens) (P68400 whole entry, looked up): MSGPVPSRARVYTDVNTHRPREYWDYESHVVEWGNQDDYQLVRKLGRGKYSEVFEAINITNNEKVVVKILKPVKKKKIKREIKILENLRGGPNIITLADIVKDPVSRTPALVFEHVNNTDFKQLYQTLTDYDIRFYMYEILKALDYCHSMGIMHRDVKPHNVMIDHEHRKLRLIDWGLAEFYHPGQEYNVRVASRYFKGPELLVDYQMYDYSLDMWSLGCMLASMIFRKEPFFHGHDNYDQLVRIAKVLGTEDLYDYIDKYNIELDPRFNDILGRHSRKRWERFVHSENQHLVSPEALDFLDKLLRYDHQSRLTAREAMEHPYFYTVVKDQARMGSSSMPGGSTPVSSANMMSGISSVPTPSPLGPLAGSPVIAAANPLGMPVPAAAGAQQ
Chain of Sphingosine kinase 1 (Homo sapiens) (Q9NYA1 whole entry): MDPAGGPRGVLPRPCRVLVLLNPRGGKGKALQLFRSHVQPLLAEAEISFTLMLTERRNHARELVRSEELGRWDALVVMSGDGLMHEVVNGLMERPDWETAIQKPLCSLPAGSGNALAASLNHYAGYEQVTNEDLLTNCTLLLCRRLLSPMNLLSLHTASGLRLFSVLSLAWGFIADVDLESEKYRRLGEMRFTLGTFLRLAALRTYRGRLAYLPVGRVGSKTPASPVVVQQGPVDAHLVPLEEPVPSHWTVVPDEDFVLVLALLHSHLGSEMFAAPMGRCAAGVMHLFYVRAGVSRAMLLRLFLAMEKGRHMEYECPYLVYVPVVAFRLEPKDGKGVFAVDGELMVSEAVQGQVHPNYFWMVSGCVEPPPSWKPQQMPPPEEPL

SMILES | inhibition [1] | inhibition [2] | inhibition [3] | inhibition [4] | inhibition [5] | inhibition [6] | inhibition [7] | inhibition [8] | inhibition [9] | inhibition [10]
CCn1c(-c2nonc2N)nc2cncc(C(=O)NCCNC)c21 | -1.79% | -0.3% | 8.93% | 4.41% | 2.99% | 8.82% | 14.1% | 6.55% | 7.92% | 7.73%
CS(=O)(=O)CCNCc1ccc(-c2ccc3ncnc(Nc4ccc(OCc5cccc(C(F)(F)F)c5)cc4)c3c2)o1 | 0.32% | 0.1% | 0.04% | 5.1% | 4.66% | 3.34% | 4.53% | 4.47% | 8.68% | 4.74%
CCS(=O)(=O)c1ccc(OC)c(Nc2ncc(-c3cccc(C(C)=O)c3)o2)c1 | -2.18% | 0.25% | 0.73% | 6.61% | 21.6% | -1.71% | -1.11% | 5.35% | 5.04% | 6.89%
N#Cc1cccc(Nc2ncc(-c3ccccc3)o2)c1 | -2.86% | 0.09% | -1.96% | 2.39% | 11.7% | 5.02% | 3.79% | 3.29% | 5.96% | 5.55%
COc1ccc2ncn(-c3cc(O[C@H](C)c4ccccc4C(F)(F)F)c(C(N)=O)s3)c2c1 | 2.4% | -0.06% | -2.97% | -0.88% | 5.02% | 3.24% | -5.63% | -5.7% | 1.93% | -0.98%
Cc1nnc(-c2cccc(-c3ccc(C(=O)NCC4CC4)cc3)c2)o1 | -1.04% | 0.67% | -1.45% | 5.98% | 8.99% | -9.01% | -3.16% | 6.42% | 5.6% | 7.79%
Fc1cccc(COc2ccc(Nc3ncncc3C#Cc3ccccc3)cc2Cl)c1 | -2.79% | -1.37% | 0.98% | 4.56% | 11.3% | 6.1% | 4.54% | 8.5% | 9.35% | 7.72%
FC(F)(F)CNc1nccc(-c2cnn3ncccc23)n1 | -0.16% | -1.21% | -4.21% | 9.47% | 3.8% | 1.92% | 9.86% | 4.92% | 5.42% | 6.69%
Nc1nccc(-c2c(-c3ccc(F)cc3)ncn2C2CCNCC2)n1 | 5.1% and -0.03% | 0.57% and 0.62% | 1.73% and 0.57% | 0.26% and 2.91% | 18% and 2.93% | 5.16% and -0.81% | 8.44% and 4.4% | -3.54% and 0.6% | -2.15% and 0.23% | -4.18% and 0.25%
CCS(=O)(=O)c1ccc(OC)c(Nc2ncc(-c3cccc(F)c3)o2)c1 | 0.12% | -0.46% | 0% | 15.4% | 46.8% | 9.53% | 11% | 6.88% | 9.91% | 10.8%
COC(=O)Nc1nc2cc(Oc3ccc(NC(=O)Nc4ccccc4)cc3)ccc2[nH]1 | 3.1% | -0.28% | 0.5% | 1.57% | 7.67% | 10.9% | 8.6% | 4.21% | 5.49% | 5.85%
CCOc1ccc2c(-c3ccnc(Nc4cc(OC)cc(C(F)(F)F)c4)n3)cnn2n1 | 1.71% | 4.25% | 0% | 4.76% | 15.3% | -1.77% | 4.02% | -0.06% | -2.55% | 2.74%
Nc1nonc1-c1nc2cnccc2n1C1CC1 | -2.58% and -3.16% | 0.27% and 0.67% | 0.49% and 1.53% | 1.54% and 1.55% | 1.9% and 1.11% | 6.14% and 3.82% | 1.6% and 3.39% | 4.31% and 2.15% | 1.3% and 3.29% | 3.18% and 3.84%
CN(c1ccc(NC(=O)NCCN2CCOCC2)cc1)c1ccnc(Nc2ccc(CS(C)(=O)=O)cc2)n1 | 7.75% | 0.36% | 0.38% | 5.71% | 11.9% | 10.9% | 8% | 3.48% | 3.83% | 3.55%
N#Cc1ccc2c(-c3ccnc(NC4CC4)n3)c(-c3ccc(F)cc3)nn2c1 | 0.88% | -0.39% | 0.05% | 2.7% | 1.8% | 3.97% | -0.5% | 2.19% | 0.5% | 1.8%
